Compound in the test: Cc1cc(ccc1-c1ccccc1)C(=O)N1CCCN(CC1)C(=O)CCl [compound 10]
Briefly: probe-labelled cysteine peptide fold change vs DMSO (competition) (log2 fold change); higher = less target engagement (more negative = stronger competition). As to conditions: THP-1, incubation time: 4 h.

About 21,000 targets were measured; listed, in parts, are those with the largest changes and a random draw of the rest.
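Also: competitive profiling in live THP-1 cells: cysteine peptides tagged with an iodoacetamide desthiobiotin (IA-DTB) probe, intensity after compound treatment relative to DMSO-treated cells.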

UniProt O75643, sequence (O75643 whole entry, looked up): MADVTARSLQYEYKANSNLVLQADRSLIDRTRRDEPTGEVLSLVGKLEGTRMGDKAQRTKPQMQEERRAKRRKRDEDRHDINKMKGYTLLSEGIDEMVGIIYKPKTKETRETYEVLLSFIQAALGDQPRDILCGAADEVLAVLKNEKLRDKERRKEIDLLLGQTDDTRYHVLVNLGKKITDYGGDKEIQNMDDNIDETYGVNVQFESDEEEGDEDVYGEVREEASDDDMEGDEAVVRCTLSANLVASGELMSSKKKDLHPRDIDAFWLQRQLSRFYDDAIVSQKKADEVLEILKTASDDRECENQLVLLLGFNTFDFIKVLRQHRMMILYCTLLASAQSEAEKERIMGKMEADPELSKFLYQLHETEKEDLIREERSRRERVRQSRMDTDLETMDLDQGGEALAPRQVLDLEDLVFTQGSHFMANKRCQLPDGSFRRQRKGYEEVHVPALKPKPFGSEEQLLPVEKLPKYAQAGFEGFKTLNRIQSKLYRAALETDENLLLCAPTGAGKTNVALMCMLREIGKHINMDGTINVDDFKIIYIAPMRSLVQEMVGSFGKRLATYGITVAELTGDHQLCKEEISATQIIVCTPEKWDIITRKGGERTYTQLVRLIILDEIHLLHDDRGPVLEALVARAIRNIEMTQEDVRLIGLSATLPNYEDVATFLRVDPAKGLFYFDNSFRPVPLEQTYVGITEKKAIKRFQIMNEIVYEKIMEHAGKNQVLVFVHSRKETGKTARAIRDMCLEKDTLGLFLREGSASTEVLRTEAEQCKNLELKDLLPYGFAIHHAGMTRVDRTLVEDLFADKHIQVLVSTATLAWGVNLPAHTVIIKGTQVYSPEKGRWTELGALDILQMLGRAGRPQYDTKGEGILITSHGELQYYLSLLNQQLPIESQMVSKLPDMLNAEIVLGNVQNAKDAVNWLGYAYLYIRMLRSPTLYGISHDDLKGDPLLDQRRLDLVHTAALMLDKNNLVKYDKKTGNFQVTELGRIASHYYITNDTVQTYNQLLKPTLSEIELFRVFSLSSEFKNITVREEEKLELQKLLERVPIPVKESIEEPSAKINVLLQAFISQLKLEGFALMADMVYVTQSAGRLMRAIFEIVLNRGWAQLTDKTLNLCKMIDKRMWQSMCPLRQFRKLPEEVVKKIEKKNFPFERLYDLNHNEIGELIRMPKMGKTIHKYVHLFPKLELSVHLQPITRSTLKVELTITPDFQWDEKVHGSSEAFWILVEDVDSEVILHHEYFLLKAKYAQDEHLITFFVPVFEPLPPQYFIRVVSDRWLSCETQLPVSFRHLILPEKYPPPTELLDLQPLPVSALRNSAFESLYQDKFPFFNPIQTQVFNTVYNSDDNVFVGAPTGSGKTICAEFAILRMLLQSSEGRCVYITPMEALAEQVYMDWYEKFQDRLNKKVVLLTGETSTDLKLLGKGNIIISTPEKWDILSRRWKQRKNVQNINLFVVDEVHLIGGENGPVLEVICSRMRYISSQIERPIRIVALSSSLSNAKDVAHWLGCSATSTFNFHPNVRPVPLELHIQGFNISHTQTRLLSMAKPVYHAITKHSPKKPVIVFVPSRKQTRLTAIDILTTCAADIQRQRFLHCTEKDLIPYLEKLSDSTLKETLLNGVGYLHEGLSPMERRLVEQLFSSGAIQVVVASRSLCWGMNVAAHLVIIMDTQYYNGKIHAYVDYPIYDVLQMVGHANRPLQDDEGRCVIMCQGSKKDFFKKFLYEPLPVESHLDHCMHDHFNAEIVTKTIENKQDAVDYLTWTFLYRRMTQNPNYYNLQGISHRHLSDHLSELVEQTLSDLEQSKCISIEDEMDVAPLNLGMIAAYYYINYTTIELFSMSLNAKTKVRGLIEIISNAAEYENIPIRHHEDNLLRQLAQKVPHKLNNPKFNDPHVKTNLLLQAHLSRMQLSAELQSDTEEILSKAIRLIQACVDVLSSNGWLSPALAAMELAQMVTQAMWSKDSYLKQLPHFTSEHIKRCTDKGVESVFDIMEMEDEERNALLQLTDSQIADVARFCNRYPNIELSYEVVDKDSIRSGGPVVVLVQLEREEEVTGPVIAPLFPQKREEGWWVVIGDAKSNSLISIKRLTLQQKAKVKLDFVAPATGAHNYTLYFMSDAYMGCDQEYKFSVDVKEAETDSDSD
UniProt Q15020, sequence (Q15020 whole entry, looked up): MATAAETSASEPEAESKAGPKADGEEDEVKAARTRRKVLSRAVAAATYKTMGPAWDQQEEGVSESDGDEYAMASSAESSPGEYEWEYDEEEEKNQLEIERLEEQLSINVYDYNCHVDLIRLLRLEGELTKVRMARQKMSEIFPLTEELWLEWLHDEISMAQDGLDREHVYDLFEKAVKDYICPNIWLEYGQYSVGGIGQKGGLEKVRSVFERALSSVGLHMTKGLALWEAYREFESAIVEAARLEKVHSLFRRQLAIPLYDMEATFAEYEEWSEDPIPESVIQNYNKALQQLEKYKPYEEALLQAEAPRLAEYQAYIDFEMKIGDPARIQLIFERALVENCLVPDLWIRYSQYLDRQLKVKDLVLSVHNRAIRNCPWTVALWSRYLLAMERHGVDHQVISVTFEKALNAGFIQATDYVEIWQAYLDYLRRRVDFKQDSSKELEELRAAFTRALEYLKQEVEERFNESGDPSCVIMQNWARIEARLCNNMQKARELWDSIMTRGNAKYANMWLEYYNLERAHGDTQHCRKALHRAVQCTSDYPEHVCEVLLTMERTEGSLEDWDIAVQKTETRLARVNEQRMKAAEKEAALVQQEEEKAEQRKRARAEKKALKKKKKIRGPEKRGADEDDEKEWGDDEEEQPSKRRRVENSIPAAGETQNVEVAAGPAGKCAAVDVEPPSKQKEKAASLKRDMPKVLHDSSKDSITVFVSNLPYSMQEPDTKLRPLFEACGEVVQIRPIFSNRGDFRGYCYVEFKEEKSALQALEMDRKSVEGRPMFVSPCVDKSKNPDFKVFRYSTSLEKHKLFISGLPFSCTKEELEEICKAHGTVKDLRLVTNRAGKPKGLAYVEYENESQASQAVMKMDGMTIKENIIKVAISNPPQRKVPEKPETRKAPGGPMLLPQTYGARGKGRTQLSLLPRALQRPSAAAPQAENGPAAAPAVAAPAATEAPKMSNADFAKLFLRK
UniProt Q9BUL9, sequence (Q9BUL9 whole entry, looked up): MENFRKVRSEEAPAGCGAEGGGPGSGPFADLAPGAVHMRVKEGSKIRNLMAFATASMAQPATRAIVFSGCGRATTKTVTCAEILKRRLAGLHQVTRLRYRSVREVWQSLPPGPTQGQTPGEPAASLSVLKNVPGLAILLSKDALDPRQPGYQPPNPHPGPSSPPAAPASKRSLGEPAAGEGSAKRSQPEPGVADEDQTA
UniProt O75446, sequence (O75446 whole entry, looked up): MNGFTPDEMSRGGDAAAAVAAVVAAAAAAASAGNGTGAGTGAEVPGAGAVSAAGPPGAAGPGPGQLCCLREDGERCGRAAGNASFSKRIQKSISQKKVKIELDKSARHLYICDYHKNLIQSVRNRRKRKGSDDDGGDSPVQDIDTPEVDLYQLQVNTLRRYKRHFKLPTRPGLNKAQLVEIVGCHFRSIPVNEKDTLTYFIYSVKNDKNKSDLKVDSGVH
UniProt Q15637, sequence (Q15637 whole entry, looked up): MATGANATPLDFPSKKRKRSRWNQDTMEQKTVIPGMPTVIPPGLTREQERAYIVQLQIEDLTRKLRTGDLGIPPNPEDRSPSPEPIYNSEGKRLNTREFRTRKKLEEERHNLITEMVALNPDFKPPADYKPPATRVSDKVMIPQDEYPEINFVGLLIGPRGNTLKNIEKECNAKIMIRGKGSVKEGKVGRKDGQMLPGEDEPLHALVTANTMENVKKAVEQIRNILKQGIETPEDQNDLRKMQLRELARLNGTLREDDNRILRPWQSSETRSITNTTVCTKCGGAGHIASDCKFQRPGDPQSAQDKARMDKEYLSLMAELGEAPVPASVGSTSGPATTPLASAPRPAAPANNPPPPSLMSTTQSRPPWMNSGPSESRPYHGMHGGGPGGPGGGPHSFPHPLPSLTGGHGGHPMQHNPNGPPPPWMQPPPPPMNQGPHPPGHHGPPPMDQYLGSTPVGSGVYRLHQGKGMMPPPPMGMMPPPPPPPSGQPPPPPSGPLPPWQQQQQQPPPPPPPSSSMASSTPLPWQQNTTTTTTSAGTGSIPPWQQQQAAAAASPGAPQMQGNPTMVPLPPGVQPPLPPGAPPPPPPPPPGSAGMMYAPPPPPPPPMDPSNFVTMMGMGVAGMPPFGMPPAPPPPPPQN
UniProt Q9H7B4, sequence (Q9H7B4 whole entry, looked up): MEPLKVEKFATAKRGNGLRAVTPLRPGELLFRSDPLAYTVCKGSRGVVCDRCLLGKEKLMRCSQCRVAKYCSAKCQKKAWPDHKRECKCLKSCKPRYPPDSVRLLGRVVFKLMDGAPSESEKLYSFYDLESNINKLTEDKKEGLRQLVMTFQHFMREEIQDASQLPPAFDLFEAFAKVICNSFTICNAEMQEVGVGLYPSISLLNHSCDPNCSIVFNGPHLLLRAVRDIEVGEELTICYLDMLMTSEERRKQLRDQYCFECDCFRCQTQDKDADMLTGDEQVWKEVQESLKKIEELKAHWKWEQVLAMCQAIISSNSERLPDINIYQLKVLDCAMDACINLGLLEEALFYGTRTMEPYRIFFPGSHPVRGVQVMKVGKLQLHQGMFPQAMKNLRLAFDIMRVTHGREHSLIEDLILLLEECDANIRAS
UniProt P13489, sequence (P13489 whole entry, looked up): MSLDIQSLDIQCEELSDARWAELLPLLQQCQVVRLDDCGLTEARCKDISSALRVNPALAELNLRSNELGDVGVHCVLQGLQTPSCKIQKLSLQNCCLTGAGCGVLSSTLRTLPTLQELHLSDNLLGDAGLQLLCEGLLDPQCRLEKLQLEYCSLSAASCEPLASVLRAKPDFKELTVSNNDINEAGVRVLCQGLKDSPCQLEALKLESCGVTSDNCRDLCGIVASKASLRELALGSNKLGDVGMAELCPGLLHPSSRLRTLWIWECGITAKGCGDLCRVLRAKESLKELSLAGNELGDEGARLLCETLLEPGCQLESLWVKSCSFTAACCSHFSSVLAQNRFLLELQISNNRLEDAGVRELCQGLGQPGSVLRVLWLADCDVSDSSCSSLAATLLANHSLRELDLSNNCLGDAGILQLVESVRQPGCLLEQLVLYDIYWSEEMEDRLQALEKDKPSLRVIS

In the case of “RPLP0_P05388_27_CFIVGADNVGSK (UniProt P05388)”, the “probe-labelled cysteine peptide fold change” value is, setting by setting: (10 µM) 0.0238; (50 µM) 0.0907.

For “RTN3_O95197-3_42_SCSSSCAVHDLIFWR (UniProt O95197)”, the “probe-labelled cysteine peptide fold change” value (10 µM) is -2.02 and the “probe-labelled cysteine peptide fold change” value (50 µM) is -1.97.

Regarding “RSBN1_Q5VWQ0_318_DEQLCR (UniProt Q5VWQ0)”, the “probe-labelled cysteine peptide fold change” value (10 µM) is -0.206 and the “probe-labelled cysteine peptide fold change” value (50 µM) was -0.556.

Consider “SAP30_O75446_184_AQLVEIVGCHFR (UniProt O75446)”, for which the “probe-labelled cysteine peptide fold change” value (10 µM) was found to be 0.0105 and the “probe-labelled cysteine peptide fold change” value (50 µM) is -0.181.

With “SMNDC1_O75940_214_VGVGTCGIADKPMTQYQDTSK (UniProt O75940)”, the “probe-labelled cysteine peptide fold change” value was 0.155 (10 µM) and -0.732 (50 µM).

For the target “SLITRK4_Q8IW52_661_HEGLGNPDCGSMQLQLR (UniProt Q8IW52)”, the “probe-labelled cysteine peptide fold change” value runs as follows: (10 µM) -0.281; (50 µM) -0.498.

Regarding “RNF214_Q8ND24_696_FWAQTNTNDTCPFCPTLK (UniProt Q8ND24)”, the “probe-labelled cysteine peptide fold change” value reads like this: (10 µM) 0.35; (50 µM) 1.12.

“SMYD3_Q9H7B4_261+263_DQYCFECDCFR (UniProt Q9H7B4)”: the “probe-labelled cysteine peptide fold change” value (10 µM) was -0.0235 and the “probe-labelled cysteine peptide fold change” value (50 µM) was -0.599.

With “RNH1_P13489_30_WAELLPLLQQCQVVR (UniProt P13489)”, the “probe-labelled cysteine peptide fold change” value (10 µM) is 0.0863 and the “probe-labelled cysteine peptide fold change” value (50 µM) was 0.0624.

In the case of “SEMA4D_Q92854_370_PRPGACIDSEAR (UniProt Q92854)”, the “probe-labelled cysteine peptide fold change” value runs as follows: (10 µM) -0.224; (50 µM) -1.22.

With “SNRNP200_O75643_1278_VVSDRWLSCETQLPVSFR (UniProt O75643)”, the “probe-labelled cysteine peptide fold change” value is -0.0123 (10 µM) and -0.0331 (50 µM).

Turning to “RPP25_Q9BUL9_70_AIVFSGCGR (UniProt Q9BUL9)”, the “probe-labelled cysteine peptide fold change” value runs as follows: (10 µM) 0.319; (50 µM) -0.143.

For “SF1_Q15637_282_CGGAGHIASDCK (UniProt Q15637)”, the “probe-labelled cysteine peptide fold change” value is, setting by setting: (10 µM) 0.0635; (50 µM) -0.0325.

On to “RPS8_P62241_182_LLACIASRPGQCGR (UniProt P62241)”, for which the “probe-labelled cysteine peptide fold change” value reads like this: (10 µM) -0.207; (50 µM) -0.296.

On to “SART3_Q15020_182_DYICPNIWLEYGQYSVGGIGQK (UniProt Q15020)”, for which the “probe-labelled cysteine peptide fold change” value (10 µM) was determined as 0.208 and the “probe-labelled cysteine peptide fold change” value (50 µM) amounted to 0.164.

Source of the values: the supplement of paper PMC12067093, “Discovery and optimisation of a covalent ligand for TRIM25 and its application to targeted protein ubiquitination” (Chemical Science, 2025).
